# The list is not random: actives were taken first. Their share in the collection is about 1.1%.
# SRC3 inh: human NCOA3 inhibition | Q9Y6Q9 | HEK293 GAL4-SRC3 luciferase reporter, luminescence | inhibition, % at 3.6 µM | 0.17% of 360,000 active;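 active means inhibition above a per-campaign cutoff, the mean of all compounds plus 3 SD, cut at about 60% in these data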;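 further: higher means less SRC3-driven luciferase light from the GAL4 reporter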
# SRC1 inh: inhibits human SRC1 coactivator; inhibition, % at 3.6 µM; HEK293 GAL4-SRC1 luciferase reporter, luminescence; Q15788; 0.12% of 360,000 active; AID 588354;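 active means inhibition above the campaign mean plus 3 SD, with each screening campaign given its own cutoff, cut at about 60% in these data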
# NR5A2 inv ag: NR5A2 inverse agonism in reporter assay; HEK293T StAR-luciferase reporter, LRH-1 transfected, 24 h; inhibition, % at 3.6 µM; 0.13% of 360,000 active; AID 602396;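 active means inhibition above the mean inhibition of all tested compounds plus 3 SD, cut at about 73% in these data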
# SRC2 inh: human SRC2 (NCOA2) inhibition. Q15596. HEK293 GAL4-SRC2 luciferase reporter, luminescence. inhibition, % at 9 µM. 0.17% of 370,000 active;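 active means inhibition above the mean inhibition of all tested compounds plus 3 SD, set per campaign, cut at about 52% in these data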
# Gli-Sufu block: antagonists of Gli-Sufu signaling | 0.74% of 340,000 active | Sufu-KO-LIGHT fibroblasts, Gli luciferase reporter luminescence | AID 588413 | inhibition, % at 5 µM;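 active means inhibition above about 55%, limit read from the data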
# Shn3 3UTR inh: Schnurri-3 reporter inhibition in Clone20 osteoblasts | Clone20 osteoblast Shn3 3'UTR firefly luciferase, 24 h | inhibition, % at 12.5 µM | 0.52% of 360,000 active | AID 588674;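 active means mean inhibition of at least 75% with every replicate also reaching 75%; inconclusive means mean inhibition at least 75% but some replicate below; inactive means mean inhibition below 75%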
# Gli antag conf: Gli-SUFU antagonism confirmation, single concentration; shares compounds with Gli-Sufu block; Sufu-KO-LIGHT cells, Gli luciferase reporter, luminescence; inhibition, % at 5 µM; 40% of 2,500 active; AID 602428;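 active means mean inhibition at 5 µM reaching about 45%, limit read from the data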
# Gli cytotox: cytotoxic in Gli-SUFU antagonist counter-screen | shares compounds with Gli-Sufu block | Sufu-KO-LIGHT cells cytotoxicity, ATP luminescence | cytotoxicity, % at 5 µM | 32% of 2,500 active | AID 651994;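 active means mean cytotoxicity at 5 µM above about 25%, limit read from the data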;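 further: cells exposed to compound overnight for roughly 16 to 18 hours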
# Wnt3a cs: inhibits Wnt3a reporter, counter-screen for Gli-SUFU antagonists; 20% of 2,500 active; shares compounds with Gli-Sufu block; Wnt-LIGHT cells, Wnt3a-driven luciferase reporter, luminescence; inhibition, % at 6.25 µM;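 active means mean inhibition above about 25%, limit read from the data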
# Hits are given with their value; i = inactive; ? = inconclusive; nt = no result shown.
SMILES,SRC3 inh,SRC1 inh,NR5A2 inv ag,SRC2 inh,Gli-Sufu block,Shn3 3UTR inh,Gli antag conf,Gli cytotox,Wnt3a cs
Cc1cccc(CNC(=S)OC2CCC23CCC(c2ccccc2)CC3)c1 (stereo unspecified),nt,nt,nt,i,nt,nt,nt,nt,nt
Cc1cc(NC(=O)c2c(Br)c(C)nn2C)no1,i,i,i,i,i,i,i,i,i
COC(=O)Cc1ccc(NC(=O)c2ccc(C(C)(C)C)cc2)cc1,i,i,i,83.2,72.2,i,76.8,45.5,102.3
COc1cc(OC)cc(-c2cc3nc(C)c(CCC(=O)O)c(C)n3n2)c1,i,i,i,77.6,60.8,i,64.3,i,90.4
CCn1nc(C)cc1-c1nnc(SCC(=O)Nc2ccccc2)n1CCCOC,i,i,i,i,i,i,nt,nt,nt
COc1cc(OC)c(NS(=O)(=O)c2ccc(Cl)c(C(=O)OC(C)C(=O)N3CCCC3)c2)cc1Cl (stereo unspecified),i,i,i,i,i,i,i,i,i
COc1ccc(/C=C2\SC(=S)N(CCC(=O)N(CCO)c3ccccc3)C2=O)cc1OC,i,i,i,i,i,i,nt,nt,nt
CCOc1ccc(/C=C2\SC(=S)N(CCC(=O)N(CCO)c3ccccc3)C2=O)cc1,i,i,i,i,i,i,i,i,i
O=C(CSc1nc(=O)n2cc(Cl)ccc2n1)Nc1cccc2ccccc12,i,i,i,i,91,i,i,i,i
Cn1cccc1C(=O)N1CCN(S(=O)(=O)c2ccc(F)cc2)CC1,nt,nt,nt,i,nt,nt,nt,nt,nt
CCCCN1C(=O)N2Cc3ccccc3C2CS1(=O)=O (stereo unspecified),nt,nt,nt,i,nt,nt,nt,nt,nt
CC(Sc1nc2ccccc2c(=O)n1C)C(=O)NC1CCCCC1C (stereo unspecified),i,i,i,nt,59,?,55,i,i
Cc1cccc(-n2ncc3c2CCCC3NC(=O)Cc2c(C)noc2C)c1C (stereo unspecified),i,i,i,i,59,i,i,31,i
CC(CCCC(C)(C)O)NC(=O)c1cc(COc2ccc3ncccc3c2)on1 (stereo unspecified),i,i,i,i,i,90,56,i,31
COC(=O)[C@]12C[C@H](CC(=O)N3CCN(C(=O)C4CC4)CC3)C(=O)N(CCc3ccc(OC)c(OC)c3)C1=C[C@H](C(C)C)O[C@@H]2C1CC1,nt,nt,nt,i,nt,nt,nt,nt,nt
CCN(Cc1ccccc1)Cc1ccc(OCc2ccccc2)cc1,i,i,i,i,59,i,i,i,i
COc1ccc(C2C=C(C)Nc3nc4ccccc4n32)cc1 (stereo unspecified),i,i,i,i,98,i,i,i,i
CC(C)CSc1ncccc1-c1nc2ccccc2[nH]1,nt,nt,nt,i,nt,nt,nt,nt,nt
Cn1c(CSCc2ccc(F)cc2)nnc1SCC(=O)Nc1nccs1,i,i,i,i,60.5,i,i,i,i
COc1ccc(CN2C[C@]3(C=C(C)Cn4c(=O)n(-c5ccccc5)c(=O)n43)N(C(=O)OCc3ccccc3)C2=NC(=O)c2ccccc2)c(OC)c1,nt,nt,nt,i,nt,nt,nt,nt,nt
Cc1cc(NC(=O)C2=C(O)c3ccccc3S(=O)(=O)N2C)no1,i,i,i,i,62,i,i,28,i
C[C@@H]1CCCN1c1cccc2c1S(=O)(=O)N1CC[C@H](C1)O2,nt,nt,nt,i,nt,nt,nt,nt,nt
COc1ccccc1-n1c(=O)c2c3c(sc2n2c(SC)nnc12)CCC3,i,i,i,i,i,i,i,i,i
CC(C)CNC(=O)OCc1cn(Cc2ccccc2Cl)nn1,nt,nt,nt,i,nt,nt,nt,nt,nt
O=C(CCc1ccccc1)NNC(=S)NC(=O)c1ccccc1,i,i,i,i,i,i,nt,nt,nt
SMILES,SRC3 inh,SRC1 inh,NR5A2 inv ag,SRC2 inh,Gli-Sufu block,Shn3 3UTR inh,Gli antag conf,Gli cytotox,Wnt3a cs
COc1cc(C2C(C#N)=C(N)Oc3cc(O)ccc32)cc(OC)c1OC (stereo unspecified),i,i,i,i,i,i,nt,nt,nt
Cc1nc2ncnn2c(N2CCN(S(=O)(=O)c3ccc(Br)cc3)CC2)c1C,i,i,i,i,57,i,i,i,i
CC1(C)CC(=O)C/C(=N/NC(=O)CCCOc2ccc(Cl)cc2Cl)C1,i,i,i,i,99,i,i,i,i
Cc1ccccc1C1NC(c2ccccc2C)C([N+](=O)[O-])C(C)(C)C1[N+](=O)[O-] (stereo unspecified),i,i,i,i,i,i,i,i,i
CC(=O)c1cn(CCOc2ccccc2C)c2ccccc12,i,i,i,i,64.6,i,56.3,i,29.6
OC(CSc1ccccc1)CN1CCN(c2cccc(Cl)c2)CC1 (stereo unspecified),i,i,i,i,i,i,i,i,i
Cc1cc(C)cc(C(=O)N(NC(=O)Nc2ccc(Cl)cc2)C(C)(C)C)c1,i,i,i,i,60,i,i,i,i
Cc1ccc(C)c(N2CCN(c3nc4ccccc4c(=O)n3Cc3ccccc3)CC2)c1,i,i,i,i,i,i,i,i,i
Cc1c(Cl)cccc1NC(=O)CCCn1nc([N+](=O)[O-])cc1C,i,i,i,i,i,i,nt,nt,nt
COCC(=O)N1CCC(Oc2ccc(C(=O)NCCCn3cccn3)cc2)CC1,i,i,i,i,i,i,i,i,i
CCOC(=O)N1CCN(C(=O)c2ccc3c(c2)N(Cc2cccc(Cl)c2)C(=O)c2ccccc2S3=O)CC1 (stereo unspecified),i,i,i,i,56,i,i,i,i
Cc1cc(C)c(C#N)c(SCc2nnc(-c3ccccc3)o2)n1,79,80,87,67,70,i,83,35,96
CCCCN(CC)CCCNC(=O)c1cc2c(-c3ccc(OC)c(OC)c3)nn(C)c2s1,i,i,i,i,56,i,i,i,i
Cc1ccc(C(=O)O)cc1NC(=S)NC(=O)Cc1ccccc1,i,i,i,i,i,i,nt,nt,nt
CCCn1c(SCC(=O)Nc2sc(C)c(C)c2C#N)nnc1C(C)C,i,i,i,i,i,i,nt,nt,nt
CC(COc1cccc(F)c1)CN1CCC(C(O)(c2ccccc2)c2ccccc2)CC1 (stereo unspecified),nt,nt,nt,i,nt,nt,nt,nt,nt
Cc1ccccc1NC(=S)N(CCc1c(C)[nH]c2ccc(F)cc12)Cc1ccncc1,i,i,i,i,59,i,i,26,i

# From PubChem BioAssay
